Screening data as filed in PubChem BioAssay.
A selection: hits, their analogues and other compounds. The true share with any hit is near 2.4%.
D2 ag-1: HTS Assay for Allosteric Agonists of the Human D2 Dopamine Receptor: Primary Screen for Agonists; HEK293 T-REx D2 cells, calcium flux agonist mode; activation, % at 2 µM; 0.53% of 340,000 active;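 active = activation over 3 SD above normal in the single-dose calcium agonist read, cut at about 30% in these data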
Target sequence (P14416 whole entry, looked up): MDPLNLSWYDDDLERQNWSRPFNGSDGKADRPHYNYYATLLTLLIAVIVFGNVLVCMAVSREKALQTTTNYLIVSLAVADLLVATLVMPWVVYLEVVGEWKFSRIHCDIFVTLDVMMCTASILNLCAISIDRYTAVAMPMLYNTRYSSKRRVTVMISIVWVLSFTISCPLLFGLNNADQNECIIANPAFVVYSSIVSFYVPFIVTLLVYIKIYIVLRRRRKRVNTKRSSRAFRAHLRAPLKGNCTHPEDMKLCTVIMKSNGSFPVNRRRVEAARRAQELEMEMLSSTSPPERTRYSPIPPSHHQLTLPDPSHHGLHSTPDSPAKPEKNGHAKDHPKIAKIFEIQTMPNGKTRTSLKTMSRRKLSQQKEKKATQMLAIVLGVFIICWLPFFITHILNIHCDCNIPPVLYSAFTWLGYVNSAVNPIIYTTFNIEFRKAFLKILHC
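Tetracycline-induced HEK293 Trex cells with D2 receptor force-coupled to calcium signaling, plated overnight at 30 C and loaded with no-wash calcium dye. Calcium flux read kinetically for 180 s after compound addition; responses flag agonists.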
D2 ag-2: Beta-Arrestin HTS for Positive Allosteric Modulators of the Human D2 Dopamine Receptor: Agonists; DiscoveRx PathHunter D2 beta-arrestin, luminescence, 90 min; 100% = 57 uM dopamine signal; activation, % (test concentration not listed); 0.084% of 360,000 active; AID 624465, 2012; in the data active = activation above about 40%; inconclusive = between about 15% and that limit
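DiscoveRx PathHunter D2 beta-arrestin cells (2,100/well) attached overnight, then compound-stimulated 90 min at 37 C in HBSS/10 mM HEPES/0.1% Tween-20 buffer; beta-galactosidase complementation read by luminescence after 1 h at ambient temperature. Dopamine 57 uM final (EC100) as control.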
D2 PAM-1: Beta-Arrestin HTS for Positive Allosteric Modulators of the Human D2 Dopamine Receptor: Potentiators; 0.23% of 360,000 active; D(2) dopamine receptor (Homo sapiens), P14416; potentiation, % (concentration not given with the values); DiscoveRx D2 beta-arrestin cells, luminescence, 90 min; 100% = 57 uM dopamine signal; in the data active = potentiation above about 50%; inconclusive = mostly about 30% to 49%
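PathHunter beta-arrestin assay in DiscoveRx D2 cells. Compounds were added with an EC20 of dopamine (50 nM final) for 90 min at 37 deg C. Luminescence was read 1 h after detection reagent, with 57 uM dopamine as the EC100 control.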
D2 PAM-2: HTS Assay for Positive Allosteric Modulators of the Human D2 Dopamine Receptor: Primary Screen for Potentiators. D(2) dopamine receptor (Homo sapiens), P14416. HEK293 T-REx D2, calcium flux, EC20 dopamine potentiation. potentiation, % at 10 µM. 0.34% of 340,000 active. AID 485347, 2010;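 active = potentiation over 3 SD above the plate norm, cut at about 30% in these data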
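Potentiation of an EC20 dopamine calcium response is measured in a force-coupled, tetracycline-inducible Hek293 Trex D2 line. Compound-only kinetic reads over 180 s flag agonists before dopamine addition.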
D2 antagonist: HTS Assay for Allosteric Antagonists of the Human D2 Dopamine Receptor: Primary Screen for Antagonists. D(2) dopamine receptor (Homo sapiens), P14416. HEK293 TREx D2 cells, calcium flux, dopamine EC80. inhibition, % at 10 µM. 2% of 340,000 active. AID 485344, 2010; in the data active = inhibition above about 30%; inactive = below that, where a call was filed
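Antagonism is scored as inhibition of an EC80 dopamine-evoked calcium signal in a force-coupled, tetracycline-inducible HEK293 T-REx D2 line, with compound present 180 s before agonist.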
D3 ag: qHTS of D3 Dopamine Receptor Agonist: D3 Dopamine Receptor B-arrestin Agonist Confirmatory Assay; AID 720506, 2013; 4% of 2,300 active; DiscoveRx D3 beta-arrestin cells, luminescence, 90 min; Potency, µM (series often up to 76.9 µM), actives largely listed as activators; shares compounds with D2 ag-1; note: nearly all actives have a fitted effect of over 70% in size
D2 ag-3: qHTS of D3 Dopamine Receptor Agonist: D2 Dopamine Receptor B-arrestin Agonist Counterscreen. AID 720507, 2013. 5.9% of 2,300 active. Potency, µM (series often up to 76.9 µM), actives largely listed as activators. shares compounds with D2 ag-1. DiscoveRx PathHunter D2 beta-arrestin, luminescence, 90 min; response scale: percent relative to full dopamine signal; note: nearly all actives have a fitted effect of over 70% in size
Of the large screens only hits and unclear results are named; the others gave an inactive call (follow-up assays come after a bar, where shown). Unless noted, calls come from the whole dose curve; as a rule, active = well fitted activation curve with a large enough effect; inconclusive = small, poorly fitted or top-dose-only effect; inactive = flat fitted curve, though single readings scatter.

COCC(=O)N1CCN(c2cccc(Cl)c2)CC1	none
CC(=O)Nc1ccc(NC(=O)CCS(=O)(=O)c2ccc3c(c2)oc(=O)n3C)cc1	none
COc1ccc(OC)c(-n2c3c(cc(-c4nc(-c5ccc(Cl)cc5)cs4)c2=O)C(=O)CC(C)(C)C3)c1	none (no result: D2 ag-2, D2 PAM-1, D2 antagonist)
CN(CCc1ccccn1)C1CCCN(S(=O)(=O)c2ccccc2)C1 (stereo not given)	none
CC(C)CCNC(=O)C1CCC(Cn2c(=O)c3sccc3n(CC(=O)NC(C)C)c2=O)CC1 (stereo not given)	none (no result: D2 ag-2, D2 PAM-1, D2 antagonist)
Cc1ccc(CN2CCN(/N=C/c3ccc(C(F)(F)F)cc3)CC2)cc1	none
CC(=O)C1=C(OC(=O)C(C)C)c2ccccc2S(=O)(=O)N1Cc1ccccc1	none (no result: D2 ag-2, D2 PAM-1, D2 antagonist)
OCC[C@H]1C[C@H](O)[C@@H](O)[C@@]2(OCCCc3ccccc32)O1	none | D3 ag inactive | D2 ag-3 inactive
CCN1CCCC1CNC(=O)c1cc2c(OC)cccc2[nH]1 (stereo not given)	none (no result: D2 ag-1, D2 PAM-2, D2 antagonist)
Cc1ccc(C)c(NS(=O)(=O)c2ccc(-c3ccc(=O)[nH]n3)o2)c1	D2 ag-1 44 | D3 ag inactive | D2 ag-3 inactive
COc1ccc([C@H]2CC(=O)C=C(c3ccc4c5c(cccc35)CC4)C2)cc1	none | D3 ag inactive | D2 ag-3 inactive
O=C(CCCN1CCOCC1)c1ccc2c(c1)OCCO2	none
Cc1ccc([N+](=O)[O-])cc1NC(=O)C1CCCC1	none
COc1ccc(/[N+]([O-])=C/c2ccco2)cc1	none | D3 ag inactive | D2 ag-3 inactive
COc1cccc(NC(=O)CCN2CCN(c3ccccc3F)CC2)c1	D2 ag-1 76.2, D2 ag-2 inconclusive, D2 antagonist 76.6 | D3 ag inconclusive | D2 ag-3 inconclusive
O=C(O)CNC(=O)c1ccccc1Br	D2 antagonist 40 | D3 ag inactive | D2 ag-3 inactive
O=C(c1ccc(N2CCOCC2)c([N+](=O)[O-])c1)N1CCN(Cc2ccccc2)CC1	D2 ag-1 60.1 | D3 ag inactive | D2 ag-3 inactive
O=C(CN1CCc2ccccc2C1)Nc1ccccc1N1CCCCCC1	none
COc1ccc(Oc2ncc(CN3CCN(c4ccccc4)CC3)s2)cc1	D2 ag-1 72, D2 ag-2 42, D2 antagonist 76 | D3 ag inconclusive | D2 ag-3 5.6µM
O=C(O)CNC(=O)c1ccc(NC(=O)/C(=C/c2cccc([N+](=O)[O-])c2)NC(=O)c2ccco2)cc1	D2 ag-1 47 | D3 ag inactive | D2 ag-3 inactive
Cc1cc(C2=NNC(=NCCc3ccccc3)SC2)c(C)n1CC1CCCO1 (stereo not given)	none | D3 ag inactive | D2 ag-3 inactive
CN(CC(=O)Nc1cccc(F)c1)CC(=O)N1CCc2ccccc21	none
CCCn1c(/C=C/c2ccco2)nc2ccccc21	none | D3 ag inactive | D2 ag-3 inactive
Cc1ccccc1C(=O)NCC(=O)NNC(=O)CCN1CCN(c2ccccc2)CC1	D2 ag-1 82, D2 antagonist 72 | D3 ag inconclusive | D2 ag-3 inconclusive
COC(=O)C1CCN(Cc2cc(=O)oc3cc(OC)ccc23)CC1	D2 ag-1 55.5 | D3 ag inconclusive | D2 ag-3 inconclusive
Cc1ccccc1C(=O)NCC(c1cccnc1)N1CCc2ccccc21 (stereo not given)	none (no result: D2 ag-2, D2 PAM-1, D2 antagonist)
Cc1ccc(S(=O)(=O)N2CCCN(Cc3nc4ccccc4c(=O)[nH]3)CC2)cc1	none
O=C(COc1coc(CN2CCN(c3ccccc3F)CC2)cc1=O)NC1CCCCC1	none | D3 ag inactive | D2 ag-3 inactive
COc1ccc(-c2nc3ccccc3s2)cc1NC(=O)c1ccccc1OC	none (no result: D2 ag-2, D2 PAM-1, D2 antagonist)
COc1cc(CCC(C)NCc2ccccc2)ccc1O (stereo not given)	D2 ag-1 79, D2 ag-2 inconclusive, D2 antagonist 75 | D3 ag inactive | D2 ag-3 inconclusive
CCOc1ccc(NC(=O)NCCN2CCN(c3ccccc3F)CC2)cc1	D2 ag-1 77.2, D2 ag-2 inconclusive, D2 antagonist 78.8 | D3 ag inconclusive | D2 ag-3 inconclusive
Cc1nn(-c2ccc(C(=O)N3CCN(S(=O)(=O)c4ccccc4C(F)(F)F)CC3)cc2)c(C)c1Cl	D2 ag-1 74.3, D2 ag-2 inconclusive, D2 antagonist 56.3 | D3 ag 0.794µM | D2 ag-3 31.6µM
O=C1C=C(c2ccc3ncccc3c2)C[C@@H](c2ccc(Cl)cc2)C1	none
CN(Cc1cccc(F)c1)C(=O)c1cc(S(=O)(=O)N2CCOCC2)ccc1N1CCCC1	none | D3 ag inactive | D2 ag-3 inactive
COc1ccccc1N1CCN(Cc2cccs2)CC1	D2 antagonist 82.9 | D3 ag inactive | D2 ag-3 inactive
COc1ccc(CC(C)N2CCN(Cc3ccccc3)CC2)c(OC)c1 (stereo not given)	D2 ag-1 59, D2 antagonist 83 | D3 ag inactive | D2 ag-3 inactive
COc1ccc(/C=C2\SC(=S)N(CCC(=O)N3CCCCC3)C2=O)cc1	none
CCC(=O)N1C(Cc2ccccc2)COC1(C)C (stereo not given)	D2 ag-1 40.6 | D3 ag inactive | D2 ag-3 inactive
CN(C)S(=O)(=O)c1cc(NC(=O)CN2CCN(c3ccccc3)CC2)ccc1Cl	D2 ag-1 70.6, D2 ag-2 inconclusive, D2 antagonist 63.9 | D3 ag 50.1µM | D2 ag-3 inconclusive
COc1ccc(NC(=O)NCCCN2CCN(c3ccccc3F)CC2)cc1	D2 ag-1 82.0, D2 antagonist 91.5 | D3 ag inconclusive | D2 ag-3 inactive
O=C(NCCN1CCN(c2ccccc2)CC1)c1ccccc1F	D2 ag-1 79, D2 ag-2 inconclusive, D2 antagonist 72 | D3 ag inconclusive | D2 ag-3 inactive
CCc1nc(C)cn1S(=O)(=O)c1cc(C)c(OC)cc1C	D2 ag-1 64 | D3 ag inactive | D2 ag-3 inactive
COc1cc(CNCCN2CCOCC2)ccc1OCC(=O)NC(C)(C)C	D2 ag-1 34 | D3 ag inactive | D2 ag-3 inactive
CCc1ccc(S(=O)(=O)Nc2cccc(-c3ccc(N4CCC(C)CC4)nn3)c2)s1	none (no result: D2 ag-2, D2 PAM-1, D2 antagonist)
